This passage reports cell viability results from the supplement of paper PMC10981050.

Counter-ions that a name gives are not always drawn.

In one test the test system is OCI-AML2. Kind of test: cell viability relative to vehicle control; higher = less cytotoxic. The following applies: 10 µM; SRSF2 genotype: P95H/wt. The essentials:
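CRISPR-edited SRSF2 P95 mutant and isogenic wild-type clones of four leukaemia lines were screened against Selleck bioactive, kinase and epigenetic probe libraries, with identity-inconsistent compounds removed. Compounds were acoustically dispensed into 384-well plates at a single 10 µM dose, with 2000 cells in 50 µL medium per well. After 48 h, supernatant was removed and CellTiter-Glo luminescence was read. Viability was expressed as percent of the on-plate DMSO vehicle control, analysed in Genedata Screener.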
A word on the cell viability: it is a read-out of living cells in per cent, often relative to untreated cells. As for `C[C@]12CCC3=C4CCC(=O)C=C4CC[C@H]3[C@@H]1CC[C@@]2(O)CC#N` [Dienogest], the cell viability is 104%. Regarding `Cc1ccc(NS(=O)(=O)c2ccc3c(c2)C2C=CCC2C(c2ccc(C(=O)O)cc2)N3)cc1C` (stereo not drawn), the cell viability was 103%. In the case of `CC(=O)O[C@]1(C(C)=O)CC[C@H]2[C@@H]3C[C@H](C)C4=CC(=O)C=C[C@]4(C)[C@@]3(F)[C@@H](O)C[C@@]21C` [Fluorometholone Acetate], the cell viability turned out to be 99.5%.

For the compound `Cc1cccc(-c2[nH]c(C(C)(C)C)nc2-c2ccc3nccnc3c2)n1`, the cell viability is 108%. In the case of `COc1ccc(Cn2ccc3ccc(C(=O)NO)cc32)cc1`, the cell viability amounted to 69.3%. Regarding `COc1cc(C(=O)O)ccc1NC(=O)[C@@H]1N[C@@H](CC(C)(C)C)[C@](C#N)(c2ccc(Cl)cc2F)[C@H]1c1cccc(Cl)c1F` [Idasanutlin (RG-7388)], the cell viability was found to be 102%.

Still in this test, the particulars now being: 10 µM; SRSF2 genotype: wt/wt.
As for `COC(=O)c1ccc(O)c(C(=O)OC)c1` [Dimetghyl 4-Hydroxyisophthalate], the cell viability is 96.6%. On the same count and under the same terms, the result for `CN1CCN(c2cccc(Nc3nc4c(-c5ccc(S(C)(=O)=O)cc5)cccn4n3)c2)CC1` reads 22.6%. Consider `NS(=O)(=O)c1cc2c(cc1Cl)NC(C(Cl)Cl)NS2(=O)=O` (stereo not drawn) [Trichlormethiazide (Achletin)], for which the cell viability worked out at 110%. In the case of `Nc1[nH]cnc2ncnc1-2` [Adenine hydrochloride], the cell viability was determined as 118%. Same read-out and setting: the result for `Nc1ccc(C(=O)O)c(O)c1` [Sodium 4-Aminosalicylate] reads 97.5%; that for `O=c1c(-c2ccc(O)cc2)coc2cc(O[C@@H]3O[C@H](CO)[C@@H](O)[C@H](O)[C@H]3O)cc(O)c12` [Genistin (Genistoside)], 93.4%; that for `CC(C)=CCC[C@](C)(O[C@@H]1O[C@H](CO[C@@H]2OC[C@H](O)[C@H](O)[C@H]2O)[C@@H](O)[C@H](O)[C@H]1O)[C@H]1CC[C@]2(C)[C@@H]1[C@H](O)C[C@@H]1[C@@]3(C)CC[C@H](O[C@@H]4O[C@H](CO)[C@@H](O)[C@H](O)[C@H]4O[C@@H]4O[C@H](CO)[C@@H](O)[C@H](O)[C@H]4O)C(C)(C)[C@@H]3CC[C@]12C` [Ginsenoside Rb2], 101%. Same read-out and setting: for `COc1ccc(COc2ccc(Cc3cnc(N)nc3N)cc2OC)cc1` the value was 70.3%. As for `CCN(CC)CCCC(C)Nc1c2ccc(Cl)cc2nc2ccc(OC)cc12` (stereo not drawn) [Quinacrine Dihydrochloride Dihydrate], the cell viability turned out to be 0.97%. On the same count and under the same terms, for `Cc1c(-c2ccnn2C)cc(C(=O)NCc2ccc(S(C)(=O)=O)cn2)c(=O)n1-c1cccc(C(F)(F)F)c1` the value was 113%; for `O=C(O)Cc1ccc2c(c1)C(=O)c1ccccc1CO2` [Isoxepac], 105%.

As to `CC1(C)S[C@@H]2[C@H](NC(=O)Cc3ccccc3)C(=O)N2[C@H]1C(=O)O` [Penicillin G Sodium], the cell viability amounted to 109%.

As for `O=[N+]([O-])c1ccc(Sc2cccc[n+]2[O-])c2nonc12`, the cell viability was determined as 0.27%.

On to `COC(=O)c1cc(OC)c2c(c1-c1c(C(=O)OC)cc(OC)c3c1OCO3)OCO2` [Bifendate], for which the cell viability is 94.3%. For the compound `N#Cc1ccc(-c2c(-c3ncn[nH]3)sc(N3CCOCC3)c2C#N)c(F)c1`, the cell viability was found to be 24%. Same read-out and setting: the result for `Cc1ncc(CCCN(C)C)cc1Nc1ncc2c(n1)-c1ccc(C(F)(F)F)cc1NC(=S)C2` reads 21.1%; that for `Nc1ccccc1NC(=O)c1cnccn1`, 88.3%; that for `N[C@@H]1CCCN(c2c(/C=C3\SC(=O)NC3=O)cccc2-c2ccccc2)C1`, 75.1%. Turning to `O=C(O)CCCC[C@@H]1CCSS1` (racemic) [Thioctic acid], the cell viability was determined as 98.9%.

With `COc1cn(-c2ccc(-n3cccn3)cc2F)nc(-c2ccnn2-c2ccccc2)c1=O`, the cell viability came to 117%. Same read-out and setting: for `COc1ccc(S(=O)(=O)N(CCO)c2ccccc2CN(C)C/C=C/c2ccc(Cl)cc2)cc1` [KN-93 Phosphate] the value was 33.4%. On the same count and under the same terms, for `CC(C)OC(=O)C(C)(C)Oc1ccc(C(=O)c2ccc(Cl)cc2)cc1` [Fenofibrate (Tricor, Trilipix)] the value was 82.8%. Turning to `Cc1cc2c3c([n+](C)c4ccc(F)cc4c3c1)-c1cc(F)ccc1N2C` [RHPS 4 methosulfate], the cell viability was 8.9%.

Regarding `COc1cc(Nc2ncc(F)c(Nc3ccc4c(n3)NC(=O)C(C)(C)O4)n2)cc(OC)c1OC`, the cell viability is 47.7%.

With `COc1cc2ncnc(Nc3ccc(Oc4ccccc4)cc3C)c2cc1OC`, the cell viability is 43%. For the compound `Cn1cc(-c2ccc(S(=O)(=O)n3ccc(/C=C/C(=O)Nc4ccccc4N)c3)cc2)cn1`, the cell viability turned out to be 8.21%. Regarding `Cn1cc(CNCC2CCN(c3ncc(C(=O)NO)cn3)CC2)c2ccccc21`, the cell viability turned out to be 2.84%.
